# Source: PubChem BioAssay (National Center for Advancing Translational Sciences (NCATS))
# Marburg entry inh – Marburg virus entry inhibition; hit rate 1.8% among 300,000; AID 540276; Marburg virus pseudotyped entry inhibition, cell reporter; Potency, µM (highest dose often 37.8 µM), hits mostly inhibitors; calls by dose curve; tested in HEK293 cells
# HCV inhibitor – inhibitors of hepatitis C virus infection. Huh7.5.1 HCVcc-Cre infection, luciferase reporter, 44 h. hit rate 3.4% among 340,000. Potency, µM (highest dose often 41.8 µM), most hits filed as inhibitors. AID 651820; active = well fitted inhibition curve with a large enough effect; inconclusive = small, poorly fitted or top-dose-only effect, or another doubt; inactive = no such curve, though single readings can be large or run the other way
#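 Seed cells (1,000/well) for 4 h; treat with compound and infect with HCVcc-Cre, moi about 0.5. Incubate 44 h, then detect luciferase activity.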
# LASV entry inh – inhibitors of Lassa virus binding or cell entry; Lassa virus pseudotype entry inhibition, cell reporter; Potency, µM (series often up to 37.9 µM), actives largely listed as inhibitors; hit rate 1.2% among 300,000; calls by dose curve; tested in HEK293 cells; also: nearly all actives have a fitted effect of over 50% in size
# FMDV antiviral – foot and mouth disease virus antiviral activity. FMDV antiviral cell-based qHTS. Potency, µM (highest dose often 57.9 µM), hits mostly inhibitors. hit rate 1.2% among 410,000. AID 1159524; calls by dose curve; tested in HEK293T cells; also: read-out not given here; nearly all actives have a fitted effect of over 45% in size
# HCMV inh – inhibitors of human cytomegalovirus. HFF cells, HCMV-luciferase reporter, 72 h; active compounds read low. activity change, negative = inhibition, % at 57.5 µM. hit rate 4.5% among 410,000; in the data active = activity change below about -60%; inconclusive = no clear call, values can overlap the other calls; inactive = above about -39%
#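 Steps: HFFs plated, 16 h 37C; compounds added; HCMV-luciferase added to MOI 1 PFU/cell; 72 h 37C; OneGlo reagent, 5 min room temperature; luminescence read, normalized to controls.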
# Numbers stand for hits; 0 = inactive; ? = inconclusive; - = no result given; ! = not confirmed by another sample; [ ] = another dose, or the depositor's remark. The list is not random: actives were taken first. Their share in the collection is about 7.9%.
SMILES,Marburg entry inh,HCV inhibitor,LASV entry inh,FMDV antiviral,HCMV inh
CCC(=C(c1ccc(OC)cc1)c1ccc(OC)cc1)c1cn(CC(O)CN2CCN(C)CC2)c2ccccc12 (stereo not drawn),?,11.2µM,0,0,0
CCCN(CCC)CCCNC(=O)Cn1cnc2sc(C)c(S(=O)(=O)N3CCCCC3)c2c1=O,0,0,?,0,-71!
CCCc1nn2c(=O)cc(COc3ccc(/C=C(\C#N)C(=O)Nc4ccccc4)cc3)nc2s1,0,-,0,0,0
CC(CO)Nc1nc(SCc2ccccc2)nc2sc3c(c12)CCC3 (stereo not drawn),0,13µM,0,0,?
COc1cc(C(CCN2CCCC2)c2c(OC)cc(OC)c3c(C)cc(=O)oc23)cc(OC)c1OC (stereo not drawn),-,10µM,-,0,0
CC(=O)c1cn(CC(=O)Nc2ccccc2C)c2ccccc12,?,?,0,?,-68.2
Cn1c(=O)c2c(ncn2CC(COCc2ccc(Cl)cc2)OCc2ccc(Cl)cc2)n(C)c1=O (stereo not drawn),7.94µM,?,?,?,0
CNC(=O)C1CCN(Cc2cc3ccccc3n2Cc2cccc(C)c2)CC1,-,-,0,0,0
CC1CCN(C(=O)c2ccc3c(c2NCCO)C(=O)c2ccccc2C3=O)CC1,0,0,0,?,0
N#Cc1c[nH]n2c(NC3CCCCC3)c(-c3ccc(F)cc3)nc12,0,-,0,0,0
CCOC(=O)NN=C1C[C@@H](O)[C@@H](O)[C@@H]2[C@H]3C(=O)N(Cc4ccccc4)C(=O)[C@@H]3CC[C@@H]12,0,-,-,-,-
c1ccc(CCn2nnnc2C(c2cccnc2)N2CCN(c3nc4ccccc4s3)CC2)cc1 (stereo not drawn),?,25µM,?,-,?
Cn1cc(C(=O)NCc2ccccc2)c2ccccc21,?,0,0,0,0
O=C(NCc1ccccc1)C1=C[C@@H](c2csc3ccccc23)C[C@@H](OCc2ccc(CO)cc2)O1,-,?,-,0,-98
COc1ccc(-c2ccc(C#N)c(OC(=O)c3c(Cl)cccc3Cl)n2)cc1,0,5µM,?,0,0
CC(C)C(NC(=O)CN1C(=O)c2ccccc2S1(=O)=O)C(C)C,-,0,-,0,0
Cc1ccccc1-n1ncc2c(SCC(=O)N3c4ccccc4CC3C)ncnc21 (stereo not drawn),?,?,0,-,-67
COc1ccc(OC)c(C(=O)Cn2nnc3ccccc3c2=O)c1,0,0,0,0,0
COc1ccc2sc(N(CCCN(C)C)C(=O)c3ccc(S(=O)(=O)N(C)Cc4ccccc4)cc3)nc2c1,?,10µM,?,0,0
Cc1ccc2[nH]c(=O)c(CN(Cc3ccccc3)Cc3nnnn3C3CCCC3)cc2c1,18.3µM,?,0,0,0
COc1cc2c(cc1OC)C(C)N(C(=O)Nc1ccccc1)CC2 (stereo not drawn),?,?,0,0,0
Cc1cccc2c1-c1sc(C(=O)NCCc3ccc(Cl)cc3)cc1CO2,0,-,-,0,-87
COc1cc(C(=O)N2CCN(Cc3ccc4c(c3)OCO4)CC2)c([N+](=O)[O-])cc1OC,-,?,-,0,0
S=c1nc(C2COc3ccccc3O2)[nH][nH]1 (stereo not drawn),0,0,0,0,0
COc1cc(/C=N/NC(=O)c2ccncc2)ccc1Oc1ccc([N+](=O)[O-])cn1,0,0,0,0,?
SMILES,Marburg entry inh,HCV inhibitor,LASV entry inh,FMDV antiviral,HCMV inh
O=C(CCl)N1CCN(S(=O)(=O)c2ccc3c(c2)OCCCO3)CC1,-,?,-,25.1µM,?
COc1ccc(-c2nc3cnc(N4CCOCC4)nc3n(-c3ccc(OC)cc3)c2=O)cc1,-,-,-,0,-
O=C1c2cccc(O)c2C(=O)c2c(O)cccc21,0,0[8.37 µM],0,0,-
COc1ccc(C(CNC(=O)c2ccc(S(=O)(=O)N(C)C)cc2)N(C)C)cc1 (stereo not drawn),0,0,0,0,0
CC(C)C/C(=N/O)c1cn(C)c2ccccc12,?,0,1.1µM,0,0
COc1ccccc1CNc1nc(NCC2CC2)nc2ccsc12,-,-,-,25.1µM,-70.2
CCCN1C(=O)S/C(=C\c2ccc(N3CCOCC3)o2)C1=O,0,0,0,0,0
C[C@](N)(Cc1ccc(O)cc1)C(=O)O,?,-,0,-,-
C=COCCNC(=O)Nc1ccc(Cl)c(Cl)c1,0,10µM,0,-,-60.2
CC(=O)Nc1c(Cl)cc2c(c1Cl)C(=O)c1ccccc1-2,0,11µM,?,0,0
Cc1nc(Sc2ccccc2)c(C#N)cc1-c1ccccc1,0,0,0,0,-
O=C(CCCCCn1c(=O)[nH]c2ccccc2c1=O)NCc1cccc(Cl)c1,-,-,0,0,0
COc1cc(=O)n2c(c1C(=O)N(C)Cc1nccs1)CCN(Cc1c(F)ccc(F)c1F)CC2,-,-,-,0,-
CS(=O)(=O)c1ncc(Cl)c(C(=O)Nc2c(C(=O)Nc3ccccc3)oc3ccccc23)n1,0,-,0,28µM,0
Cc1oc(-c2cccc(Cl)c2)nc1CN1CCC(C(=O)NCc2ccc(F)cc2)CC1,0,-,0,0,0
Cc1oc2cc3oc(=O)c(CC(=O)NCc4ccccc4)c(C)c3cc2c1C,0,-,0,0,0
Cc1cc(Br)ccc1SCC(=O)OC/C(O)=C(\C#N)c1nc2ccccc2[nH]1,-,0,-,0,-84
COc1ccc(C(NC(C)=O)c2cc(Cl)c3cccnc3c2O)cc1 (stereo not drawn),-,10µM,-,0,-99
Nc1ccc2c(c1)C(=O)c1ccccc1C2=O,0,?,0,0,0
Nc1ccc(O)c(-c2nc3ccccc3s2)c1,0,0,?,0,0
O=C(Nc1ccc2c(c1)OCCO2)c1cc(-c2ccccn2)nc2ccc(Br)cc12,0,0,0,0,-94
C[C@]12c3[nH]c4ccc(Cl)cc4c3CCN1C(=O)[C@@H](CC(=O)NCc1cccc(C(F)(F)F)c1)C[C@@H]2C(=O)N1CCOCC1,-,7.1µM,-,0,0
COc1ccc(/C=C/C(=O)OCC(=O)Nc2ccc(S(N)(=O)=O)cc2)cc1OC,-,0,-,0,0
Cc1cccc(NC(=O)CSc2nc3nc4c(cc3c(=O)n2-c2ccccc2)CCCC4)c1,10µM,?,0,0,0
CCCC(c1nnnn1Cc1ccc(F)cc1)N1CCN(C)CC1 (stereo not drawn),0,0,0,0,0
SMILES,Marburg entry inh,HCV inhibitor,LASV entry inh,FMDV antiviral,HCMV inh
COc1cc(-c2noc(C)c2/C=C/c2ccc(OC(C)=O)cc2)cc(OC)c1OC,-,?,-,0,-65
CN(CC(=O)Nc1cccc(F)c1)C(=O)c1ccc(N2CCCC2)c([N+](=O)[O-])c1,0,?,0,0,-61
CC(C)(C)c1ccc(C(=O)NCC(c2cccnc2)N2CCc3ccccc3C2)cc1 (stereo not drawn),-,-,0,?,?
CCOC(=O)c1ccc(NC(=O)COc2ccccc2CNC2CCCC2)cc1,8.91µM,0,?,0,0
CC(C)C1N(C(=O)N(C)C)CCN1S(=O)(=O)c1ccccc1 (stereo not drawn),0,0,0,0,0
CCOc1ccc(Br)cc1S(=O)(=O)N1CCC(C(N)=O)CC1,0,0,0,0,-64
Cc1sc2ncnc(NCC(O)c3ccccc3)c2c1C (stereo not drawn),?,11µM,?,0,-74
